Assay [1] in a line: Quantitative High-Throughput drug screen in 47 multiple myeloma cell lines against the NCATS MIPE library collection: JJN3_DSMZ cell viability assay (AID 1918966; also: nearly all actives have a fitted effect of over 50% in size). In outline: (§1)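 Primary qHTS used for cherry-picking: cells at 500/well, library compounds for 48 h (37C, 5% CO2), luminescent ATP assay.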
A short description of assay [2]: Quantitative High-Throughput drug screen in 47 multiple myeloma cell lines against the NCATS MIPE library collection: H1112_PLB cell viability assay (AID 1918967; also: nearly all actives have a fitted effect of over 30% in size). In outline: as §1
Assay [3] is described as follows: Quantitative High-Throughput drug screen in 47 multiple myeloma cell lines against the NCATS MIPE library collection: Karpas25_ECACC cell viability assay (AID 1918968; also: nearly all actives have a fitted effect of over 35% in size). The method in brief:
as §1

Assay [4] is described as follows: Quantitative High-Throughput drug screen in 47 multiple myeloma cell lines against the NCATS MIPE library collection: KMS27_JCRB cell viability assay (AID 1918970). Also: nearly all actives have a fitted effect of over 30% in size. The method in brief:
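CellTiter-Glo luminescence after 48 h drug exposure at 37 °C; 500 cells/well, 1536-well format, pin-tool compound addition; DMSO = 100%, media-only = 0% viability.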

Assay [5] in a line: Quantitative High-Throughput drug screen in 47 multiple myeloma cell lines against the NCATS MIPE library collection: KMS12BM_JCRB cell viability assay (AID 1918971). Also: nearly all actives have a fitted effect of over 35% in size. In outline:
(§2)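 Inhibition of cell viability is measured here. Each line was plated at 500 cells per well, treated with MIPE 4.0 drugs, kept 48 hours at 37C, then assayed for ATP content by CellTiter-Glo luminescence.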

Assay [6] is described as follows: Quantitative High-Throughput drug screen in 47 multiple myeloma cell lines against the NCATS MIPE library collection: KMS12PE_JCRB cell viability assay (AID 1918972). Also: nearly all actives have a fitted effect of over 30% in size. As to viability: series mostly up to about 46 µM. In outline:
(§3)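 Myeloma cell lines, 500 cells per well, exposed to MIPE 4.0 library compounds for 48 h at 37C, 5% CO2. Viability from ATP by CellTiter-Glo luminescence; normalised to DMSO (100%) and media-only (0%) wells.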

Assay [7] is described as follows: Quantitative High-Throughput drug screen in 47 multiple myeloma cell lines against the NCATS MIPE library collection: KMS20_JCRB cell viability assay (AID 1918973). Also: nearly all actives have a fitted effect of over 45% in size. The method in brief: as §1
Assay [8] in a line: Quantitative High-Throughput drug screen in 47 multiple myeloma cell lines against the NCATS MIPE library collection: KMS26_JCRB cell viability assay (AID 1918975). Also: nearly all actives have a fitted effect of over 45% in size. The method in brief:
as §2

The nature of assay [9]: Quantitative High-Throughput drug screen in 47 multiple myeloma cell lines against the NCATS MIPE library collection: INA6_PLB cell viability assay (AID 1918965; also: nearly all actives have a fitted effect of over 55% in size). In outline:
as §3

Records with an inconclusive call do not appear. Active and inactive are the calls of the source. Calls follow the shape of the dose curve; as a rule, active = well fitted cell-killing curve with a large enough effect; inconclusive = small, poorly fitted or top-dose-only effect, or effect the other way; inactive = no such curve, though single readings can be large or run the other way.
Potency is read from the fitted curve at half-maximal effect.

Take `CC(C)=CC[C@@H](O)C1=CC(=O)c2c(O)ccc(O)c2C1=O`: the Potency in assay [1] is 0.372 µM (active); in assay [2] it was 7.43 µM (active); in assay [3], 5.26 µM (active); in assay [4], 20.9 µM (active); in assay [5], 0.935 µM (active); in assay [6] it was 18.7 µM (active). Besides, the Potency in assay [7] is 14.8 µM (active); in [8], 0.418 µM (active).

`CCn1c(C(=O)N(C2CC2)C2CC2)cc2c3c(ncn3C)c(Nc3cc(C)n(C)n3)nc21`: the Potency in [1] was 20.9 µM (active); in [2] it was 18.7 µM (active); in [6], 11.8 µM (active); in assay [7] it was 16.6 µM (active). Besides, the Potency entry in [4], in assay [5] and in assay [8] was “inactive” in each case.

On to `Oc1ccc(C2CCN(c3ccnc4ccccc34)CC2)cc1O`, for which the Potency is 16.6 µM (active) in assay [1]; 7.43 µM (active) in [3]; 18.7 µM (active) in [4]; 16.6 µM (active) in assay [5]; 18.7 µM (active) in [6]; 18.7 µM (active) in assay [7]. For the same molecule, the Potency in assay [8] is 18.7 µM (active).

`CO[C@@H](C(=O)N1Cc2[nH]nc(NC(=O)c3ccc(N4CCN(C)CC4)cc3)c2C1)c1ccccc1`: the Potency in [1] was 23.5 µM (active); in assay [3], 16.6 µM (active); in assay [4], 23.5 µM (active); in assay [7], 16.6 µM (active).

In the case of `CCOC(=O)C1=C(N)Oc2ccc(Br)cc2C1C(C#N)C(=O)OCC` (stereo not drawn), the Potency in assay [1] was 20.9 µM (active); in assay [2], 16.6 µM (active); in assay [3] it was 20.9 µM (active); in assay [4], 18.7 µM (active); in [5], 18.7 µM (active); in assay [6] it was 18.7 µM (active). In addition, in assay [8], the Potency was 14.8 µM (active).

With `CC(C)C[C@H](CC(=O)O)C(=O)N[C@@H](Cc1c[nH]c2ccccc12)C(=O)N[C@@H](C)c1ccccc1`, the Potency result in assay [1], in assay [2], in [3], in assay [6], in [7] and in [8] was “inactive” each time.

In the case of `CC1(C)CCC(CN2CCN(c3ccc(C(=O)NS(=O)(=O)c4ccc(NCC5CCOCC5)c([N+](=O)[O-])c4)c(Oc4cnc5[nH]ccc5c4)c3)CC2)=C(c2ccc(Cl)cc2)C1`, the Potency is 20.9 µM (active) in assay [1]; 0.264 µM (active) in [2]; 0.118 µM (active) in assay [4]; 0.0526 µM (active) in assay [5]; 0.0833 µM (active) in assay [6]; 18.7 µM (active) in assay [8].

As to `C=C1C(=O)OC2C=C(C)CCC=C(C)CCC12` (stereo not drawn), the Potency in assay [1] was 16.6 µM (active); in assay [2] it was 20.9 µM (active); in [3], 20.9 µM (active); in assay [4] it was 20.9 µM (active); in assay [5] it was 20.9 µM (active); in [6], 20.9 µM (active).

On to `CN[C@@H](C)C(=O)N[C@H]1CN(C(=O)CC(C)C)CC[C@H]2CC[C@@H](C(=O)NC(c3ccccc3)c3ccccc3)N2C1=O`, for which the Potency in assay [9] is 8.33 µM (active); in assay [5] it was 26.4 µM (active); in assay [6], 3.72 µM (active).

Take `O=c1c(-c2ccc(O)cc2)coc2cc(O[C@@H]3O[C@H](CO)[C@H](O)[C@H](O)[C@H]3O)ccc12`: the Potency entry in [1], in assay [2], in [5], in [6] and in assay [8] was “inactive” each time.

For the molecule `COc1cc2ncnc(-n3nc(-c4ccccn4)nc3N)c2cc1OC`, the Potency is 4.69 µM (active) in assay [1]; 0.743 µM (active) in assay [2]; 0.743 µM (active) in assay [3]; 0.0935 µM (active) in assay [4]; 7.43 µM (active) in assay [5]; 1.32 µM (active) in assay [6]. Besides, the Potency in assay [7] was 6.62 µM (active); in [8], 14.8 µM (active).

For the molecule `COc1cc2c(cc1OC)CN(CCc1ccc(NC(=O)c3cc(OC)c(OC)cc3NC(=O)c3cnc4ccccc4c3)cc1)CC2`, the Potency in assay [1] was 0.526 µM (active); in assay [3] it was 8.33 µM (active); in assay [5], 10.5 µM (active). Further, the Potency result in [4] and in [6] was “inactive” in each case.

As to `CC(C)(Cc1ccc2ccccc2c1)NC[C@@H](O)COc1cccc(Cl)c1C#N`, the Potency in assay [1] was 5.9 µM (active). Further, the Potency entry in assay [2], in assay [3], in assay [4], in assay [5], in [6] and in [8] was “inactive” each time.

Regarding `CC#CCn1c(N2CCC[C@@H](N)C2)nc2c1c(=O)n(Cc1nc(C)c3ccccc3n1)c(=O)n2C`, the values for the Potency in assay [1] and in assay [3] were 3.72 µM (active) and 14.8 µM (active), respectively. For the same molecule, the Potency result in assay [4], in assay [6] and in assay [8] was “inactive” in each case.

On to `CNC(=O)c1ccc2cc(C3(O)CCn4cncc43)ccc2c1` (stereo not drawn), for which the Potency entry in assay [1], in [2], in assay [5], in [6], in assay [7] and in assay [8] was “inactive” in each case.

With `CN(C)Cc1ccc(-c2nc3cccc4c3n2CCNC4=O)cc1`, the Potency in [1] was 18.7 µM (active); in assay [2], 20.9 µM (active); in assay [3] it was 23.5 µM (active); in assay [4], 20.9 µM (active).

As to `COc1ccc(C2Sc3ccccc3N(CCN(C)C)C(=O)C2OC(C)=O)cc1` (stereo not drawn), the Potency result in assay [1], in assay [2], in assay [3], in [6] and in assay [7] was “inactive” each time. Also, the Potency in assay [5] was 2.64 µM (active).

Take `Cc1ccc(/C=N/NC(=O)c2ccccc2Oc2ccccc2)o1`: the Potency was 16.6 µM (active) in assay [9], 23.5 µM (active) in [5] and 16.6 µM (active) in [7].

With `COC(=O)N[C@H](C(=O)N1CCC[C@@H]1c1ncc(-c2ccc(-c3ccc(-c4cnc([C@@H]5CCCN5C(=O)[C@@H](NC(=O)OC)C(C)C)[nH]4)cc3)cc2)[nH]1)C(C)C`, the Potency in [1] was 23.5 µM (active); in [3] it was 23.5 µM (active); in [4] it was 23.5 µM (active); in assay [5] it was 20.9 µM (active); in assay [6] it was 16.6 µM (active).

The record behind these values is PubChem BioAssay (NCATS).
